Compound activity (PubChem BioAssay)
FBPA coupling cs: counter-screen for Giardia aldolase inhibitors: coupling enzyme system. activity change, negative = inhibition, % at 58.2 µM, hits read low. AID 2472. actives 0.67% (n = 290,000). coupling enzyme system counterscreen, AmpLite Red fluorescence; in the data active = activity change below about -30%
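First, compound is pin-transferred into glyceraldehyde-3-phosphate coupling-enzyme reagent at 57.5 uM final and held 10 min at RT. Next, substrate, coupling system and AmpLite Red are added. After 20 min RT, fluorescence (525/598 nm) is read.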
IDH1 R132H inh: inhibitors of human mutant IDH1 R132H; Potency, µM (top dose mostly 76.6 µM), for the others: top-dose activity change, negative = inhibition, hits mostly inhibitors; IDH1-R132H enzyme, NADPH consumption, diaphorase/resazurin fluorescence; actives 0.093% (n = 390,000); AID 602179; O75874; note: potency is the fitted concentration of half-maximal effect; nearly all actives have a fitted effect of over 65% in size
Target sequence (O75874 whole entry R132H, stated change not applied): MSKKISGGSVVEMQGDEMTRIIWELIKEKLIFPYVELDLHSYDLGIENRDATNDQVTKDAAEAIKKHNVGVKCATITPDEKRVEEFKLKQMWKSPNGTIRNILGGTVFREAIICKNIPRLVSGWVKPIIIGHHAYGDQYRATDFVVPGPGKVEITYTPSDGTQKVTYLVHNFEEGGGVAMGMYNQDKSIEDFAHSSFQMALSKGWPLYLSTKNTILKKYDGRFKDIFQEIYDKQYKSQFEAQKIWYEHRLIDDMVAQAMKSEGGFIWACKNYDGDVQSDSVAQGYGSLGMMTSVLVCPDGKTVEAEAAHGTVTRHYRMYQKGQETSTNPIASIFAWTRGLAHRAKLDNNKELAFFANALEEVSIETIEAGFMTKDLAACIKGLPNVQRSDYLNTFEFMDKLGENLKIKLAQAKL
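IDH1-R132H (0.5 ug/mL dispensed) in pH 7.5 Tris buffer was preincubated 30 min with compound, then given a substrate mix of 0.016 mM NADPH and 2 mM alpha-KG for 80 min at room temperature; remaining NADPH was read by diaphorase/resazurin fluorescence.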
TrxR1 substrate: is turned over as a substrate by rat TrxR1; Potency, µM (highest dose often 114 µM), for the others: at the highest dose activity change, negative = substrate turnover; O89049; actives 0.01% (n = 390,000); purified TrxR1 substrate turnover, NADPH consumption readout; AID 588456; note: potency is the fitted concentration of half-maximal effect; nearly all actives have a fitted effect of over 50% in size
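Rat TrxR1, dispensed at 90 nM, was prereduced with 400 uM NADPH (final) for 5 min at ~22 deg C, then incubated with compound 15 min before 400 uM selenite. A first-read NADPH fluorescence drop versus no-compound background flagged substrates.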
rTrxR1 inhibitor: rat TrxR1 inhibition; Potency, µM (series often up to 114 µM), without a hit: at the highest dose activity change, negative = inhibition, actives largely listed as inhibitors; recombinant rTrxR1, NADPH fluorescence consumption, selenite substrate; actives 1% (n = 390,000); note: potency is the fitted concentration of half-maximal effect; nearly all actives have a fitted effect of over 65% in size
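Rat TrxR1 (90 nM in the dispensed reagent) was pre-reduced with 400 uM NADPH for 5 min at room temperature, then incubated with compound for 15 min. After 400 uM selenite was added, NADPH fluorescence (Ex 340/Em 450 nm) was followed for 8 min.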
Eya2 phos inh: Eya2 (human) phosphatase inhibition; O00167; recombinant Eya2, OMFP fluorescence dephosphorylation (OMFP is methylfluorescein phosphate); Potency, µM (series often up to 76.9 µM), for the others: at the highest dose activity, negative = inhibition, usual class: inhibitors; actives 0.006% (n = 330,000); AID 488837; note: potency is the fitted concentration of half-maximal effect
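Eya2 (0.2 uM) preincubated 10 min at ambient with compound, then OMFP substrate added at 50 uM; 10 min reaction in 50 mM HEPES pH 7.5, 50 mM NaCl, 5 uM MgCl2, 0.05% BSA, 1 mM DTT. Fluorescence read at Ex 485/Em 525 nm.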
* hit, by the source's call; ? = inconclusive; . = not tested or not shown; ! = a repeat was not active; [ ] = dose if it differs, or a comment. In the library only some 1.5% were active in any assay of this set; here they are far more common. Unless noted, calls come from the whole dose curve; as a rule, active = well fitted curve in the direction sought with a large enough effect; inconclusive = small, poorly fitted or top-dose-only effect, or another doubt; inactive = no such curve, though single readings can be large; an effect the other way counts as inactive or inconclusive. % is set by controls: 0 for no effect and ±100 for the full control effect.

SMILES | FBPA coupling cs | IDH1 R132H inh | TrxR1 substrate | rTrxR1 inhibitor | Eya2 phos inh
Cc1[nH]c(-c2ccc3c(c2)OCO3)nc1C(=O)O | 0 | 9% | 18%[57.1 µM] | 7%[57.1 µM] | -4%
CN(C)c1ccc(/C=C/c2ccnc3c(Cl)ccc(Cl)c23)cc1 | . | . | -8% | -8% | .
COc1ccc(C(=O)CCN(C)C)c2ccccc12 | . | . | 1% | 0.4µM* | .
COc1ccc(/C=C/c2ccccn2)cc1 | . | . | -9% | -21% | .
CCOC(=O)C1=C(O)c2ccccc2C(=O)/C1=C\c1ccc(C)cc1 | -51* | 18% | -18% | 11µM* | 3%
O=C1OC(c2cccs2)=N/C1=C\c1ccc(-c2ccccc2Cl)o1 | 12 | 6% | -9% | ? | 17%
COc1ccc(C(C)=O)cc1COC(=O)CCNS(=O)(=O)c1ccc(C(C)=O)cc1 | . | -3% | -9% | 40µM* | -1%
O=[N+]([O-])c1ccc(Sc2nnnn2-c2ccccc2)nc1 | 1 | -6% | -2%[57.1 µM] | 13µM* | 17%
COc1ccc(C(=O)/C=C/C(=O)N(CC(=O)NC2CCCCC2)Cc2ccccc2)c(O)c1 | 1 | 8% | 8% | 3.2µM* | 0%
COc1ccc2c(c1)Cc1sc(NC(=O)c3ccco3)nc1-2 | . | 2% | -5% | -3%[57.1 µM] | -19%
CCOCCCNC(=O)c1c(NC(=O)c2nc(SCC)ncc2Cl)sc2c1CCCC2 | . | . | -4% | 15%[0.0914 µM] | .
COc1ccc(CN2C(=O)N(c3ccccc3)C(=O)C2c2ccccc2)cc1COc1ccc(NC(C)=O)cc1 (centres undefined) | . | . | 0% | -7% | .
CCOc1c(Cl)cc(CNc2ccc(N3CCCC3)cc2)cc1OC | -30 | 17% | -9% | 13µM* | 6%
O=C(NCc1ccco1)C1Cc2ccccc2CN1S(=O)(=O)c1ccccc1F (centres undefined) | . | 1% | -1% | 16µM* | .
CN(C)C1CCC(CC2CCc3ccccc32)CC1 (centres undefined) | . | . | 9% | 12% | .
COc1ccc2nc(N3CCC(O)CC3)c(C#N)cc2c1 | -34* | 14% | 18% | ? | -11%
COc1ccc(NC(=O)C(c2ccc(OC)cc2)N(Cc2ccco2)C(=O)CC2NC(=O)NC2=O)cc1 (centres undefined) | 1 | 3% | -1%[57.1 µM] | 15%[57.1 µM] | 3%
Cc1cnnc2ccccc12 | . | . | 4% | 0% | .
CC(=O)/C(=C/c1ccccc1)C(=O)Nc1ccccc1C | -1 | 5% | -1% | 25µM* | ?
COc1cccc(-c2nc(CS(=O)CC(=O)NCCc3ccccc3)c(C)o2)c1 (centres undefined) | . | 2% | -7% | 28µM* | 0%
N#CCCn1cnc2c1NC=NC2Cl (centres undefined) | 1 | . | . | . | .
CCN(CC)CC(=O)c1c(C)n(C)c2ccc(OC)cc12 | . | . | 3% | 20% | .
O=P(NC1CCCCC1)(c1ccccc1)c1ccccc1 | . | 1% | -1%[2.29 µM] | 7%[57.1 µM] | .
COc1cc(N(C)C)ccc1/C=C/c1ccnc2ccccc12 | . | . | -1% | 10% | .
COc1ccc(N2C(=O)CC(Sc3ccccc3C(=O)O)C2=O)c([N+](=O)[O-])c1 (centres undefined) | -1 | -3% | 3% | 71µM* | 8%
SMILES | FBPA coupling cs | IDH1 R132H inh | TrxR1 substrate | rTrxR1 inhibitor | Eya2 phos inh
CC(C)(C)C(=O)OCCNc1nc(-c2cccs2)nc2ccccc12 | . | . | -4% | -3% | .
O=C(O)c1ccc(NC2=C(n3nnc4ccccc43)C(=O)c3ccccc3C2=O)cc1 | -33* | -3% | -5% | 7.1µM* | 4%
CN(C)c1ccc(C=O)cc1Cl | . | . | -9% | -3% | .
COC(=O)C1C(O)C(C)C(O)C(C)(O)/C=C\C=C(/C)C(=O)Nc2c(C)c(OC(C)=O)c3c(c2O)C(=O)C(C)=C2OCOC(=C23)/C(C)=C/C(C)(O)C(O)C(C)C1O (centres undefined) | -42* | -6% | ? | ? | -7%
O=C(CCS(=O)(=O)c1nc(-c2cccs2)cc(C(F)(F)F)n1)Nc1ccc(Br)cc1 | . | -1% | 5%[2.29 µM] | -12% | .
CC[N+](C)(C)c1ccc(/C=C/c2ccc3ccccc3n2)cc1 | . | . | -6% | -10% | .
O=C(NC1CCCC1)c1ccc2nc(-c3ccco3)c(-c3ccco3)nc2c1 | -30* | 4% | 9%[57.1 µM] | 3.2µM* | -8%
CC(CN1c2ccccc2Sc2ccccc21)N(C)C (centres undefined) | 0 | -12% | 17%[57.1 µM] | 12µM*! | 9%
COc1cc2c(NC3CCN(C)CC3)nc(N3CCCCC3)nc2cc1OCCCN(C)C | . | . | 90% | -21% | .
O=C(CN1CCN(c2ccccc2)CC1)c1c[nH]c2ccccc12 | 3 | 2% | 8%[57.1 µM] | 22%[57.1 µM] | 12%
Cn1c(=O)n(C)c2cc(NC(=O)CCl)ccc21 | 6 | 0% | 1% | 50µM* | 7%
CCOC(=O)c1c(CN(C)C)n(C)c2c(O)c(N=NC(N)=O)c3ccc(Br)cc3c12 | -31* | 4% | -9% | 22% | -8%
CCc1cc(C(=O)/C=C/c2cc3c(cc2C)OCCO3)c(O)cc1O | . | . | -6% | 8% | .
O=C(O)c1ccc(-c2ccc(-c3ccccc3)cc2)s1 | 16 | . | . | . | -4%
CCN(CC)C(=O)c1ccc(S(=O)(=O)Cc2ccc(C)cc2)c([N+](=O)[O-])c1 | 0 | 0% | 11% | 32µM* | 1%
CC(=O)Oc1cc(OC(C)=O)c2c(=O)cc(-c3ccc(OC(C)=O)c(OC(C)=O)c3)oc2c1 | 1 | . | . | . | .
O=C(NCc1ccco1)/C(=C\c1ccco1)NC(=O)c1ccco1 | -21 | -5% | -8% | 50µM* | -2%
O=C(Nc1ncc([N+](=O)[O-])s1)c1cccc([N+](=O)[O-])c1 | -41* | 40% | -5%[57.1 µM] | 39%[0.0914 µM] | 17%
Cc1ccccc1OCC(=O)NN1C(=O)C2C3C=CC(O3)C2C1=O (centres undefined) | 1 | -3% | -5%[57.1 µM] | 32µM* | 14%
Cc1nc([N+](=O)[O-])cn1CC(=O)c1ccc(F)cc1 | -1 | 2% | -10% | -2%[57.1 µM] | -1%
CN=c1sc2c(n1C)C(=O)c1ccccc1C2=O | . | 2% | -20% | ? | .
CCCN(Cc1cc2ccc(C)cc2[nH]c1=O)C(=O)c1ccccn1 | -32* | 25% | 12%[57.1 µM] | -1%[57.1 µM] | 9%
CN=c1scc(-c2ccccc2F)n1/N=C/c1ccc(O)c(O)c1O | -47* | 4% | 3%[57.1 µM] | -22%[57.1 µM] | -5%
CCOC(=O)C1CCN(C(=O)Nc2ccc3nc(-c4ccco4)c(-c4ccco4)nc3c2)CC1 | -45* | 1% | 31% | 3.2µM* | 13%
C=CCOc1ccc(C2/C(=C(\O)c3ccc(F)cc3)C(=O)C(=O)N2CCCN(C)C)cc1 (centres undefined) | 2 | 2% | -4% | 35µM* | 21%
COc1cc(N(C)C)c(OC)cc1C=C1C=CC=C1 | . | . | -13% | ? | .
Cc1nn(-c2ccccc2)c2c1C(c1ccncc1)C(C#N)=C(N)O2 (centres undefined) | -1 | 6% | -6% | -44% | -3%
Cc1ccc2nc(N(CCN3CCOCC3)C(=O)CCS(=O)(=O)c3ccccc3)sc2c1 | . | 0% | 1% | -28% | -37%
